Hits are enriched below; roughly 2.2% of the tested compounds scored in any of these assays.
FUS yeast rescue: qHTS for Suppressors of FUS Proteinopathy: Primary screen using FUS-linked yeast assay; Potency, µM (highest dose often 76.6 µM), hits mostly activators; AID 1347120, 2019; S. cerevisiae FUS-expressing, growth rescue, OD600, 24 h; actives 0.24% (n = 390,000);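 also: plate controls were DMSO vehicle for no effect and reference control for full effect; nearly all actives have a fitted effect of over 55% in size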
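Absorbance at 600 nm, taken 24hr after compound addition, measured rescue of FUS-yeast growth at 30C. Induction used 2% galactose with seeding at OD 0.005. Controls: CP55940 from 92uM final, DMSO only.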
aSyn rescue: qHTS of alpha-syn Inhibitors; Yeast expressing alpha-synuclein, growth rescue, BacTiter-Glo, 24 h; AID 652106, 2013; Potency, µM (highest dose often 46.1 µM), inactives show top-dose growth rescue (activation), most hits filed as activators; actives 0.14% (n = 370,000); also: % of control where 0% means no effect; nearly all actives have a fitted effect of over 65% in size
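Galactose-induced alpha-syn yeast (OD600=0.02, raffinose-pregrown) + pinned cpd, 24 hr, 30 deg C; growth by BacTiter-Glo luminescence. Growth restoration scores as activation.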
TDP43 rescue: qHTS of TDP-43 Inhibitors | actives 1.8% (n = 410,000) | TDP-43 expressing yeast growth rescue, BacTiter-Glo, 24 h | AID 652104, 2013 | Potency, µM (top dose mostly 46.1 µM), for inactives: at the highest dose growth rescue (activation), actives largely listed as activators; also: % of control where 0% means no effect; nearly all actives have a fitted effect of over 50% in size
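Growth rescue of TDP-43-toxic yeast measured as ATP luminescence (BacTiter-Glo). Cells grown to mid-log in raffinose, induced in galactose at OD600=0.02, exposed to compound 24 hr at 30 deg C.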
Mito fusion yeast: qHTS Assay for Small Molecule Inhibitors of Mitochondrial Division or Activators of Mitochondrial Fusion. Potency, µM (top dose mostly 46.1 µM), for inactives: top-dose growth rescue (activation), usual class: activators. AID 485298, 2010. actives 0.23% (n = 320,000). S. cerevisiae fusion-defective mutant growth rescue, CellTiterGlo 48 h; also: % of control where 0% means no effect; nearly all actives have a fitted effect of over 45% in size
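Yeast fusion mutant, YPEG (non-fermentable carbon), compound, 48 h at 37C non-permissive; CellTiterGlo added, 10 min RT, luminescence read. Rescued growth = division inhibition.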
Abeta yeast res: qHTS for compounds that reverse cellular toxicity of Amyloid beta (A-beta) peptide in yeast: Primary Screen | yeast expressing A-beta42, growth rescue, OD600, 48 h; response scale: 0% DMSO, 100% iron-clioquinol control | Potency, µM (doses to about 46.1 µM), usual class: activators | actives 0.063% (n = 410,000) | AID 1347071, 2019; also: nearly all actives have a fitted effect of over 55% in size
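Yeast A-beta toxicity model in growth medium with pinned compounds, 48 h at 30 C; growth read as absorbance at 600 nm. Normalized to FeCl3/clioquinol equimolar mix (positive) and DMSO (negative).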
An asterisk follows results filed as active; [ ] = dose if it differs, or a comment. Calls follow the shape of the dose curve; as a rule, active = well fitted curve in the direction sought with a large enough effect; inconclusive = small, poorly fitted or top-dose-only effect, or another doubt; inactive = no such curve, though single readings can be large; an effect the other way counts as inactive or inconclusive. Potency is read from the fitted curve at half-maximal effect.

How did Cc1nc(NC(=O)c2ccco2)sc1-c1csc(Nc2ccc(Cl)cc2)n1 do in these assays?
FUS yeast rescue: 22.4µM*; aSyn rescue: -6.4%; TDP43 rescue: inconclusive; Mito fusion yeast: 7.2%; Abeta yeast res: inactive

Results for Cc1cc(Nc2ccc(C(C)C)cc2)nc(-n2nc(C)cc2C)n1 ?
FUS yeast rescue: inconclusive; TDP43 rescue: 20µM*; Abeta yeast res: inactive

How did Cc1cc(S(=O)(=O)Nc2noc3ccccc23)ccc1F do in these assays?
FUS yeast rescue: inactive; aSyn rescue: -22.3%; TDP43 rescue: 11.2µM*; Mito fusion yeast: -0.7%; Abeta yeast res: inactive

What do the screens show for `CNC(=O)c1cc2c(ccc3ccccc32)o1`?
FUS yeast rescue: inactive; aSyn rescue: 11.2µM*; TDP43 rescue: inconclusive; Mito fusion yeast: 8.6%; Abeta yeast res: inactive

Results for O=S(=O)(NC(=S)NC1CCCCC1)c1ccc(Br)cc1 ?
FUS yeast rescue: inactive; aSyn rescue: 11.4%; TDP43 rescue: 20µM*; Mito fusion yeast: 10.3%; Abeta yeast res: inactive

What do the screens show for `Cc1ccc(Nc2cc(C)c(O)c(C)c2)cc1`?
FUS yeast rescue: inactive; aSyn rescue: 3.6%; TDP43 rescue: 12.6µM*; Mito fusion yeast: -1.4%; Abeta yeast res: inactive

Results for CN(C)c1nc(-c2ccccc2)ncc1S(=O)(=O)c1ccccc1 ?
FUS yeast rescue: inactive; aSyn rescue: 9.5%; TDP43 rescue: 15.8µM*; Mito fusion yeast: 2.4%; Abeta yeast res: inactive

How did Cc1ccc(C(C)C)c(OCC(=O)Nc2cccc(-c3nc4ncccc4o3)c2)c1 do in these assays?
FUS yeast rescue: inactive; TDP43 rescue: 22.4µM*; Abeta yeast res: inactive

Results for O=C(CSc1c2c(nc3ccc(Cl)cc13)CCCC2)N1CCN(c2ccc(Cl)cc2)CC1 ?
FUS yeast rescue: inconclusive; TDP43 rescue: 17.8µM*; Abeta yeast res: inactive

What do the screens show for `O=C(NC(=S)Nc1ccc(F)c(Cl)c1)C1CC1`?
FUS yeast rescue: inactive; aSyn rescue: -12.8%; TDP43 rescue: 3.16µM*; Mito fusion yeast: 11.0%; Abeta yeast res: inconclusive

What do the screens show for `COc1cc(Nc2nc(SCc3cccc(Cl)c3)nc3ccccc23)cc(OC)c1`?
FUS yeast rescue: inactive; TDP43 rescue: 17.8µM*; Abeta yeast res: inactive

How did COCCNc1nc2cc(-c3ccccc3OC)sc2c(=O)n1C do in these assays?
FUS yeast rescue: inactive; aSyn rescue: 0.8%; TDP43 rescue: 14.1µM*; Abeta yeast res: inactive

How did COc1ccc(NC(=O)COC(=O)/C=C/c2cccs2)c(OC)c1 do in these assays?
FUS yeast rescue: inactive; aSyn rescue: -0.3%; TDP43 rescue: 13.8%; Mito fusion yeast: -2.8%; Abeta yeast res: inactive

What do the screens show for `CCOc1cc(/C=N/Nc2nc3ccccc3[nH]2)cc(Br)c1OCC(=O)N(C)C`?
FUS yeast rescue: inactive; aSyn rescue: 2.6%; TDP43 rescue: 8.0%; Mito fusion yeast: 2.5%; Abeta yeast res: inactive

What do the screens show for `CCOc1ccc(NCc2cccn2-c2nnc(N3CCC(C(=O)NCCc4ccc(OCC)c(OCC)c4)CC3)s2)cc1`?
FUS yeast rescue: inconclusive; TDP43 rescue: 9.5%; Abeta yeast res: inactive

How did CC(C)(C)OC(=O)NCc1ccccc1/C=C/S(=O)(=O)NCc1ccccc1 do in these assays?
FUS yeast rescue: inactive

Results for Cc1ccccc1-c1nnc(C2CCN(S(=O)(=O)c3ccc(Cl)cc3)CC2)o1 ?
FUS yeast rescue: inactive; TDP43 rescue: 13.3%[9.22 µM]; Abeta yeast res: inactive

How did CCCCn1cnc2cc(NCc3ccccc3Cl)ccc21 do in these assays?
FUS yeast rescue: inactive; TDP43 rescue: 18.1%; Abeta yeast res: inactive

How did O=C(COC(=O)c1ccccc1Br)Nc1ccc(F)cc1 do in these assays?
FUS yeast rescue: inactive; aSyn rescue: -0.3%; TDP43 rescue: inconclusive; Mito fusion yeast: -3.4%; Abeta yeast res: inactive

What do the screens show for `CNC(=O)/C(=N\O)c1ccccc1`?
Mito fusion yeast: -2.1%

Results for COc1ccc(N2CCC(CNC(=S)Nc3cc(C)ccc3C)C2)cc1 (stereo not drawn) ?
FUS yeast rescue: inactive; aSyn rescue: inconclusive; TDP43 rescue: 14.1µM*; Mito fusion yeast: 13.8%; Abeta yeast res: inconclusive

Results for CC(C)C(=O)Nc1cc(C(F)(F)F)ccc1N1CCOCC1 ?
FUS yeast rescue: inactive; aSyn rescue: 4.1%; TDP43 rescue: 6.4%; Mito fusion yeast: 5.1%; Abeta yeast res: inactive

Results for COc1ccc([C@H]2Cc3cccc(O)c3C(=O)O2)cc1O ?
FUS yeast rescue: inactive; aSyn rescue: 7.7%; TDP43 rescue: 11.2µM*; Mito fusion yeast: 10.2%; Abeta yeast res: inactive

Results for NS(=O)(=O)c1ccc(S(=O)(=O)c2ccccc2)nc1 ?
FUS yeast rescue: inactive; aSyn rescue: -1.1%; TDP43 rescue: -1.7%; Abeta yeast res: inactive

What do the screens show for `CC(=O)Nc1ccc(C(=O)CCl)cc1`?
FUS yeast rescue: inactive; aSyn rescue: -23.3%; TDP43 rescue: 10µM*; Mito fusion yeast: inconclusive; Abeta yeast res: inactive

Results for COc1ccc([N+](=O)[O-])cc1NC(=O)CSCc1ccc(Br)cc1 ?
FUS yeast rescue: inactive; aSyn rescue: 2.5%; TDP43 rescue: 12.6µM*; Mito fusion yeast: inconclusive; Abeta yeast res: inactive

Results for COc1cccc(C(=O)Nc2ccc3nc(N4CCN(c5ncccn5)CC4)cc(C)c3c2)c1OC ?
Mito fusion yeast: 18.8%

How did Cc1ccc(S(=O)(=O)N2CCN(c3nc(Nc4ccccc4O)nc4ccccc34)CC2)cc1 do in these assays?
aSyn rescue: 20.3%

Results for N#C/C(=C\c1c(Cl)cccc1Cl)c1nc2ccccc2[nH]1 ?
FUS yeast rescue: inactive; aSyn rescue: -45.6%; TDP43 rescue: 11.2µM*; Mito fusion yeast: 14.4%; Abeta yeast res: inactive

How did Cc1ccccc1NS(=O)(=O)c1ccc(C(=O)N2CCN(c3ccccc3O)CC2)cc1 do in these assays?
aSyn rescue: -1.3%; TDP43 rescue: 18.5%; Mito fusion yeast: 4.6%; Abeta yeast res: inactive

Results for O=C(COc1ccccc1F)Nc1ccc(Cl)c(-c2nc3ccccc3[nH]2)c1 ?
FUS yeast rescue: inconclusive; TDP43 rescue: 35.5µM*; Abeta yeast res: inactive

Compound activity (PubChem BioAssay)
